Source: PubChem BioAssay AID2284102 (EPA ToxCast)
Records with an inconclusive call do not appear. Calls of active or inactive are those of the source. The calls were made as follows: active = hit-call score of the fitted dose curve at least 0.9, where 1 is the maximum; inconclusive = response in the unintended direction; inactive = score below 0.9.

Target: Tyrosine-protein kinase Lyn (Homo sapiens) (UniProt P07948)
Experiment: ERF_FR_ENZ_hLYN: Eurofins (ERF) Enzymatic Radiometric [Km ATP] KinaseProfiler LeadHunter Assay for human LYN Tyrosine Kinase
Description: ERF_FR_ENZ_hLYN is a biochemical, single-readout assay that uses extracted gene-proteins in a cell-free assay. Measurements were taken 0.5 hour after chemical dosing in a 96-well plate. See LYN (B) Human TK Kinase Enzymatic HTRF Assay [Km ATP], Cerep.ERF_FR_ENZ_hLYN is an assay component calculated from the ERF_FR_ENZ_hLYN assay. It is designed to measure enzyme activity using a type of enzyme reporter as detected by fluorescence intensity with HTRF technology.Data from the assay component ERF_FR_ENZ_hLYN was analyzed at the assay endpoint, ERF_FR_ENZ_hLYN, in the positive analysis fitting direction relative to DMSO as the negative control and baseline of activity. Using a type of enzyme reporter, loss-of-signal activity can be used to understand changes in enzymatic activity as they relate to gene LYN. To generalize the intended target to other relatable targets, this assay endpoint is annotated to the kinase intended target family, where the subfamily is non-receptor tyrosine kinase.
Lyn (h) is incubated with 50 mM Tris pH 7.5, 0.1 mM EGTA, 0.1 mM Na3VO4, 0.1% […], 0.1 mg/mL poly(Glu, Tyr) 4:1, 10 mM MgAcetate and [gamma-33P]-ATP (specific activity and concentration as required). The reaction is initiated by the addition of the Mg/ATP mix. After incubation for 40 minutes at room temperature, the reaction is stopped by the addition of phosphoric acid to a concentration of 0.5%. An aliquot of the reaction is then spotted onto a filter and washed four times for 4 minutes in 0.425% phosphoric acid and once in methanol prior to drying and scintillation counting.Compound should be supplied in 100% DMSO.We require a stock solution at a concentration of at least 50x higher than the Final Assay Concentration of your cpd. A 10mM stock is also acceptable.When ordering fewer than 60 kinase assays, we need 120uL of 50x concentrated stock. For more than 60 assays, we need 420 uL of 50xcc stock. Please apply the conversion if you provide 10mM stock solution or compounds in powder form (pre-weighed is required) From 50 cpds supplied as solids, the TAT will be extended.

Sequence of Tyrosine-protein kinase Lyn (Homo sapiens) (P07948 whole entry, looked up): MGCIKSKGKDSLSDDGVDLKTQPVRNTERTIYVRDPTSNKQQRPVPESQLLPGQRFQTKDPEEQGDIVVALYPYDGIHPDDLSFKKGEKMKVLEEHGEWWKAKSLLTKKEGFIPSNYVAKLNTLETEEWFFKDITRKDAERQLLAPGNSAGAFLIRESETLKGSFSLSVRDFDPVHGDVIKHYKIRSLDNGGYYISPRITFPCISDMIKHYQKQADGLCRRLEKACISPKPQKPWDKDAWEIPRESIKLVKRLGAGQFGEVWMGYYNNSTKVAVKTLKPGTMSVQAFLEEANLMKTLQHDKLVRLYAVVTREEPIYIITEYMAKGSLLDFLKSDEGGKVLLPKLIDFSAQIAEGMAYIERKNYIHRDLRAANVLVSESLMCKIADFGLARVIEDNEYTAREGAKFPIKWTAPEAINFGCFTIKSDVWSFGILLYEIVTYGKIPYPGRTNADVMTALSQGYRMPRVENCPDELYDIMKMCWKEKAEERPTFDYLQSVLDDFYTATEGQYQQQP

Row | Structure (SMILES) | AC50
1 | O=C(/C=C/c1ccc(O)cc1)CC(=O)/C=C/c1ccc(O)cc1 | 2600 nM (active)
2 | COc1cc(/C=C/C(=O)CC(=O)/C=C/c2ccc(O)c(OC)c2)ccc1O | 24.6 nM (active)
3 | COc1cc(CCC(=O)CC(=O)CCc2ccc(O)c(OC)c2)ccc1O | 2360 nM (active)
